Results filed as inconclusive are left out. Activity calls are given as the source filed them. Calls follow the shape of the dose curve; as a rule, active = well fitted inhibition curve with a large enough effect; inconclusive = small, poorly fitted or top-dose-only effect; inactive = no such curve, though single readings can be large or run the other way.
Each compound was assayed against N-terminal Xaa-Pro-Lys N-methyltransferase 1 (Homo sapiens) (UniProt Q9BV86) (assay: qHTS Assay for Inhibitors of N-terminal methyltransferase 1 (NTMT1): MTaseGlo Assay Confirmatory Screen, Round 1). Settings: Recombinant NTMT1, MTase-Glo SAH luminescence; series mostly up to 57.1 µM; activity change, negative = inhibition: at the top concentration.
Chain of N-terminal Xaa-Pro-Lys N-methyltransferase 1 (Homo sapiens) (Q9BV86 whole entry, looked up): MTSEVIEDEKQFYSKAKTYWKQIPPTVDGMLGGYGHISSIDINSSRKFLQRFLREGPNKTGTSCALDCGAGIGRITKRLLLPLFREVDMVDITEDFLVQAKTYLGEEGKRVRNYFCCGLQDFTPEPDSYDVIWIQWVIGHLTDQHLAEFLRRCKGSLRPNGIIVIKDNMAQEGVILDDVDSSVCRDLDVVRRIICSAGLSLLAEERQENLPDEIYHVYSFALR
Outline: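 Luminescence from MTase-Glo conversion of SAH to ATP measured activity after a 30 min RT reaction with 1 µM SPKRIA substrate, 100 µM SAM and 125 nM enzyme. Normalization used no-enzyme and DMSO controls, followed by Hill fitting.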
Also: 0% is about no effect.

Activity change, negative = inhibition, inactive:
Nc1ncnc2c1ncn2[C@@H]1O[C@H](CO)C[C@@H]1O -8.62%
COc1cc2nc(N3CCN(C(N)=O)CC3)nc(NC3CC3)c2cc1OC -13.1%
Nc1ncnc2c1nc(Br)n2C1OC(CO)C(O)C1O (configuration not stated) -7.93%
Nc1ncnc2c1ncn2[C@@H]1O[C@H](COP(=O)(O)OP(=O)(O)OP(=O)(O)OP(=O)(O)OC[C@@H]2O[C@H](n3cnc4c(N)ncnc43)[C@@H](O)C2O)C(O)[C@H]1O (some centres not stated) 850%
NC(=O)c1ccc[n+]([C@@H]2O[C@H](COP(=O)([O-])OP(=O)(O)OC[C@H]3O[C@@H](n4cnc5c(N)ncnc54)[C@H](O)[C@@H]3O)[C@@H](O)[C@H]2O)c1 360% [at 19 µM]
OC[C@@H]1O[C@@H](n2cnc3c(NCc4ccco4)ncnc32)[C@H](O)[C@H]1O 51.5%
COc1cc2nc(N3CCCN(C)CC3)nc(NC3CCOCC3)c2cc1OC 10.6%
COc1cc2nc(N3CCCN(C)CC3)nc(NC3CCCCC3)c2cc1OC 41.1%
CNc1nc(N2CCN(C)CC2)nc2cc(OC)c(OC)cc12 -0.109%
COc1cc2nc(N3CCN(C)CC3)nc(N3CCN(C(C)=O)CC3)c2cc1OC 5.41%
CCN(c1cc(-c2ccc(CN3CCOCC3)cc2)cc(C(=O)NCc2c(C)cc(C)[nH]c2=O)c1C)C1CCOCC1 13.3%
COc1cc2c(NC3CCN(C)CC3)nc(N3CCCCC3)nc2cc1OCCCN(C)C -13.2%
Nc1ncnc2c1ncn2[C@H]1O[C@H](CO)[C@@H](O)[C@@H]1O -6.56%
CC(C)(COP(=O)(O)OP(=O)(O)OC[C@H]1O[C@@H](n2cnc3c(N)ncnc32)[C@H](O)[C@@H]1OP(=O)(O)O)[C@H](O)C(=O)NCCC(=O)NCCS 34%
COC1C(CO)OC(n2cnc3c(=O)[nH]cnc32)C1O (configuration not stated) -3.11%
COc1cc2c(NC3CCN(C)CC3)nc(N3CCCN(C)CC3)nc2cc1OCC1CCNCC1 -20.9%
NC(=S)c1ccc[n+]([C@@H]2O[C@@H](COP(=O)([O-])OP(=O)(O)OC[C@H]3O[C@@H](n4cnc5c(N)ncnc54)[C@H](OP(=O)(O)O)[C@@H]3O)C(O)C2O)c1 (some centres not stated) 11.4%
COc1cc2nc(NC3CCN(C)CC3)nc(NC3CCN(C)CC3)c2cc1OC -9.76%
COc1cc2nc(N3CCCN(C)CC3)nc(NC3CCN(C)CC3)c2cc1OC -11.5%
Nc1ncnc2c1ncn2[C@@H]1O[C@H](C(=O)NC2CC2)[C@@H](O)[C@H]1O 4.71%
Nc1nc(Cl)nc2c1ncn2[C@@H]1O[C@H](COP(=O)(O)OP(=O)(O)OP(=O)(O)O)[C@@H](O)[C@H]1O 78.7%
COc1cc2nc(N3CCN(C(C)=O)CC3)nc(NC3CC3)c2cc1OC 2.41%
COc1cc2nc(N3CCCCC3)nc(NC3CCN(Cc4ccccc4)CC3)c2cc1OC -12.7%
CNc1nc(NC2CC2)c2cc(OC)c(OC)cc2n1 3.67%
Nc1ncnc2c1ncn2[C@@H]1O[C@H](C[C@@H](N)CC[C@H](N)C(=O)O)[C@@H](O)[C@H]1O 3.5%
O=c1[nH]cnc2c1ncn2C1O[C@H](CO)[C@@H](O)[C@H]1O (some centres not stated) 6.52%
CNc1ncnc2c1ncn2[C@H]1C[C@H](O)[C@@H](CO)O1 7.11%
C[C@@H](Cc1ccccc1)Nc1ncnc2c1ncn2[C@@H]1O[C@H](CO)[C@@H](O)[C@H]1O -8.34%
CNc1ncnc2c1ncn2[C@@H]1O[C@H](CO)C(O)[C@H]1O (some centres not stated) 215%
Nc1ncnc2c1ncn2[C@@H]1O[C@H](COP(=O)(O)OP(=O)(O)OP(=O)(O)OP(=O)(O)OC[C@@H]2O[C@H](n3cnc4c(N)ncnc43)[C@@H](O)[C@H]2O)[C@@H](O)[C@H]1O 1000%
CCN1CCN(c2nc(NC3CC3)c3cc(OC)c(OC)cc3n2)CC1 0.219%
Nc1nc2c([nH]c(=O)n2[C@@H]2O[C@H](CO)[C@@H](O)[C@H]2O)c(=O)[nH]1 -0.0532% [at 6.33 µM]
O=C(Nc1ncnc2c1ncn2[C@@H]1O[C@@H]2COP(=O)(O)O[C@H]2[C@H]1O)c1ccccc1 5.01%
COc1cc2c(NC3CCN(C(C)C)CC3)nc(N3CCC(F)(F)CC3)nc2cc1OCCCN1CCCCC1 -14.1%
OC[C@H]1O[C@@H](n2cnc3c(NC4CCCC4)ncnc32)[C@H](O)C1O (some centres not stated) 6.88%

Potency, inactive:
O=c1[nH]cnc2c1ncn2[C@@H]1O[C@H](CO)[C@@H](O)[C@H]1O
Nc1nc(F)nc2c1ncn2[C@@H]1O[C@H](CO)[C@@H](O)[C@@H]1O

From PubChem BioAssay AID1347145 (National Center for Advancing Translational Sciences (NCATS), 2019)
